DRD3 agonist – qHTS of D3 Dopamine Receptor Agonist: qHTS | 410,000 compounds, 0.58% hits | AID 652048, 2013 | max activation, % | D3R DiscoveRx beta-arrestin cells, luminescence, 90 min | D(3) dopamine receptor (Homo sapiens), P35462; in the data active = max activation above about 30%; also: 0% is about no effect
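Cells at 1500/well, incubated overnight, then treated with pinned compounds (dopamine as control) for 90 min at 37 degrees C. DiscoveRx reagent added for 30 - 60 minutes at room temperature; luminescence read.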
D1 PAM – Potentiators of Human D1 Dopamine Receptor: qHTS; D(1A) dopamine receptor (Homo sapiens), P21728; HEK293 TREx D1 cells, calcium flux, dopamine EC20 potentiation; potentiation, % at 10 µM; 360,000 compounds, 0.036% hits; AID 504651, 2011; in the data active = potentiation above about 30%; also: 0% is about no effect
D1 antagonist – Antagonist of Human D 1 Dopamine Receptor: qHTS; HEK293 TREx D1 cells, calcium flux, dopamine EC80; stronger effect = lower value; 360,000 compounds, 3.2% hits; D(1A) dopamine receptor (Homo sapiens), P21728; activity change, negative = inhibition, % at 10 µM; in the data active = activity change below about -30%; also: % is scaled to controls: 0 for no effect and ±100 for the full control effect
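Compound effects on dopamine-evoked calcium signalling were measured in tetracycline-induced HEK293 Trex D1 cells. Dopamine at EC80 followed a 180 s compound pre-read, and fluorescence was tracked kinetically for 180 s more.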
DRD3 antagonist – qHTS of D3 Dopamine Receptor Antagonist: qHTS. D3R cells, DiscoveRx beta-arrestin luminescence, antagonist mode; stronger effect = lower value. AID 652054, 2013. 360,000 compounds, 2.5% hits. D(3) dopamine receptor (Homo sapiens), P35462. max response, negative = inhibition, %; in the data active = max response below about -50%; also: % is scaled to controls: 0 for no effect and ±100 for the full control effect
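Cells plated overnight at 1500 cells/well, then exposed to library compounds with dopamine controls for 90 minutes at 37 degrees C. DiscoveRx reagent added for 30–60 minutes at room temperature; luminescence read, quantitative HTS format.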
D1 agonist – Allosteric Agonists of the Human D1 Dopamine Receptor: qHTS. HEK293 T-REx D1 cells, calcium flux, agonist mode. D(1A) dopamine receptor (Homo sapiens), P21728. 360,000 compounds, 1% hits. activation, % at 2 µM; in the data active = activation above about 30%; also: 0% is about no effect
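Tetracycline-induced HEK293 TREx D1 cells, force-coupled to calcium signalling, were dye-loaded with a no-wash calcium kit. Compound was pin-added after a 10 s baseline. Fluorescence was read kinetically at 1 cycle/s for 180 s, with calcium rises flagged as agonism.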
* hit, by the source's call; u = inconclusive; x = not tested or not shown; ! = not confirmed by another sample. Hits are enriched below; roughly 6% of the tested compounds scored in any of these assays.

SMILES | DRD3 agonist | D1 PAM | D1 antagonist | DRD3 antagonist | D1 agonist
Cc1nc(SCC(=O)N2CCN(c3ccccc3)CC2)c2oc3ccccc3c2n1 | 42* | 7 | 6 | 118 | 1
CCO[C@H]1OC(C(=O)NC2CC2)=C[C@@H](c2ccc3c(c2)OCO3)[C@@H]1CCCO | 5 | -1 | -7 | 11 | -3
CCOC(=O)/C(C)=N/NC(=O)c1ccc([N+](=O)[O-])cc1 | -10 | -6 | -2 | -19 | -1
CCOC(=O)C(=C1Nc2ccccc2N1)n1c(-c2ccco2)nc2ccccc21 | -10 | x | x | -54* | x
S=C(Nc1ccc(Cc2ccncc2)cc1)Nc1cccc(Cl)c1 | -11 | -5 | -32* | -14 | 5
S=c1[nH]nc(-c2ccco2)n1/N=C/C=C/c1ccccc1 | -13 | -5 | -12 | -64* | 1
CC(=O)NC(NC(=S)Nc1ccc(S(N)(=O)=O)cc1)C(Cl)(Cl)Cl (centres undefined) | -9 | 2 | 0 | -27 | 2
C=CC[C@@H](CC(=O)N[C@@H](CO)Cc1ccccc1)C(=O)NC[C@@H](OC(=O)[C@@H](CC=C)Cc1ccc(F)cc1)c1ccccc1 | 5 | x | x | 2 | x
CC(=O)c1ccc(NS(=O)(=O)c2ccc(CC(C)C)cc2)cc1 | -10 | -17 | 1 | u | 40*
